D1 ag = Allosteric Agonists of the Human D1 Dopamine Receptor: qHTS; activation, % at 2 µM; 360,000 compounds, 1% hits; HEK293 T-REx D1 cells, calcium flux, agonist mode; in the data active means activation above about 30%; further: 0% is about no effect
Target sequence (P21728 whole entry, looked up): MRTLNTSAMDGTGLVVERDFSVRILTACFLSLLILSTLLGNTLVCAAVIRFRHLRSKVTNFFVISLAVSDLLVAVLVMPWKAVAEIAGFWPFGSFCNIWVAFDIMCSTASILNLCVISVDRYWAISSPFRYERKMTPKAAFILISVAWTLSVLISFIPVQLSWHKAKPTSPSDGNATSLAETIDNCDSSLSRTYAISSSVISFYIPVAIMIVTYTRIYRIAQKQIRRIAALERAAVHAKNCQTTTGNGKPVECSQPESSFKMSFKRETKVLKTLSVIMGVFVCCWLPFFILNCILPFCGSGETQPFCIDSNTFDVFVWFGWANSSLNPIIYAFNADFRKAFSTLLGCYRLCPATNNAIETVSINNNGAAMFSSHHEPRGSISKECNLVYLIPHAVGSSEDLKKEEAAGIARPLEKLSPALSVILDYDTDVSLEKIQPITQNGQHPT
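Tetracycline-induced HEK293 TREx D1 cells, force-coupled to calcium signalling, were dye-loaded with a no-wash calcium kit. Compound was pin-added after a 10 s baseline. Fluorescence was read kinetically at 1 cycle/s for 180 s, with calcium rises flagged as agonism.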
DRD3 antagonist = qHTS of D3 Dopamine Receptor Antagonist: qHTS | D3R cells, DiscoveRx beta-arrestin luminescence, antagonist mode; active compounds read low | max response, negative = inhibition, % | 360,000 compounds, 2.5% hits | AID 652054, 2013 | D(3) dopamine receptor (Homo sapiens), P35462; in the data active means max response below about -50%; inconclusive means no clear call, values can overlap the other calls; further: on the % scale 0 is the no-effect control and ±100 the full control effect
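Cells plated overnight at 1500 cells/well, then exposed to library compounds with dopamine controls for 90 minutes at 37 degrees C. DiscoveRx reagent added for 30–60 minutes at room temperature; luminescence read, quantitative HTS format.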
D1 antag = Antagonist of Human D 1 Dopamine Receptor: qHTS | 360,000 compounds, 3.2% hits | activity change, negative = inhibition, % at 10 µM | D(1A) dopamine receptor (Homo sapiens), P21728 | HEK293 TREx D1 cells, calcium flux, dopamine EC80; active compounds read low; in the data active means activity change below about -30%; further: on the % scale 0 is the no-effect control and ±100 the full control effect
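Antagonism measured as reduced calcium response to an EC80 dopamine addition following 180 s compound pre-read; cells were inducible HEK293 Trex D1 plated overnight at 30 C, read kinetically at 1 cycle/sec.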
D1 PAM = Potentiators of Human D1 Dopamine Receptor: qHTS; HEK293 TREx D1 cells, calcium flux, dopamine EC20 potentiation; potentiation, % at 10 µM; 360,000 compounds, 0.036% hits; AID 504651, 2011; in the data active means potentiation above about 30%; further: 0% is about no effect
D3 ag = qHTS of D3 Dopamine Receptor Agonist: qHTS. 410,000 compounds, 0.58% hits. D3R DiscoveRx beta-arrestin cells, luminescence, 90 min. AID 652048, 2013. max activation, %; in the data active means max activation above about 30%; further: 0% is about no effect
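Agonist mode: compounds and dopamine controls were applied to plated cells for 90 min at 37 degrees C after an overnight attachment at 1500 cells/well. Luminescent read-out followed 30 - 60 minutes at room temperature with DiscoveRx detection reagent.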
* marks the source's active call; other numbers are inactive results; ? = inconclusive; · = no result given. A selection: hits, their analogues and other compounds. The true share with any hit is near 6%.

SMILES	D1 ag	DRD3 antagonist	D1 antag	D1 PAM	D3 ag
CCc1ccc(N2CSC3=C(C#N)C(c4cccs4)CC(=O)N3C2)cc1 (centres undefined)	4	-61*	7	-4	3
Cc1ccc(C)c2sc(N3CCN(C(=O)c4ccc([N+](=O)[O-])o4)CC3)nc12	5	?	-6	-1	2
Cc1cc(C)c2oc(-c3cccc(NC(=O)c4ccco4)c3)nc2c1	3	·	-46*	1	-11
C(#Cc1ccc(C#CCN2CCCC2)cc1)CN1CCCC1	8	12	-32*	-4	-10
O=C(CNC(=O)c1ccccc1)N[C@H](C(=O)Nc1cc(C(F)(F)F)ccc1Cl)c1ccccc1	4	·	7	-2	·
CCOC(=O)c1ccc(NC(=O)Nc2ccc(Cl)cn2)cc1	0	-3	-33*	2	1
CCOC(=O)CC(=O)CSc1nc(-c2cccnc2)cc(C)c1C#N	3	31	-7	5	6
Cc1c(CCC(=O)N2CCC(C(=O)O)CC2)c(=O)oc2cc3oc4c(c3cc12)CCCC4	1	96	-9	2	42*
CC(C)c1nc2scc(-c3ccc(Cl)cc3)c2c(=O)n1N	4	53	-21	-2	10
COc1cc(SC)ccc1C(=O)OCC(=O)N1CCN(C(C)=O)CC1	1	-64*	-18	-6	-11
O=C(CCN1C(=O)c2ccccc2S1(=O)=O)Nc1ccc(Cl)cc1	5	1	-52*	-2	-6
CN(CCO)CC(O)CN(c1ccccc1)c1ccccc1 (centres undefined)	8	-51*	10	-7	0
COc1ccc(C(=O)N(c2ccc(OC)cc2)S(=O)(=O)c2ccc3c(c2)n(C)c(=O)n3C)cc1	1	·	4	0	11
COc1ccc(CC(=O)NC(C)c2nnc(SCC(=O)c3ccc(Br)cc3)n2C)cc1 (centres undefined)	-1	-56*	13	-11	10
O=C(c1ccc(F)cc1)N1CCN(Cc2ccccc2)CC1	4	?	-3	-4	-17
COc1ccc(Cc2nnc(NC(=O)CSc3ccccc3)s2)cc1OC	10	0	56	0	-1
CC(=O)Nc1ccccc1OCc1cc(=O)n2c3c(sc2n1)CCCC3	0	·	-14	-5	60*
CCC(=O)Nc1ccc2c(c1)nc(CCN1CCCCC1)n2C	1	-5	3	-3	-9
COC(=O)CC1C(=O)NCCN1C(=O)CSc1nnnn1-c1ccc(OC)cc1 (centres undefined)	2	10	1	-2	0
CN(CCc1ccccn1)Cc1ccc(Cl)c(Cl)c1	1	-51*	-9	-5	-21
CCOC(=O)c1sc2cccc(F)c2c1S(=O)(=O)N1CCN(c2cccc(Cl)c2)CC1	4	·	2	-3	-11
Cc1ccc(CN2C3CCCC2CC(NC(=O)c2ccc(F)cc2)C3)cc1 (centres undefined)	8	-88*	-45*	-12	-13
O=c1c(C=Nc2ccc(Oc3ccccc3)cc2)c[nH]n1-c1cccc(Cl)n1	1	-56*	7	2	1
O=C(NCc1ccccc1Cl)c1ccc2c(c1)NC(=O)C(CS(=O)(=O)Cc1ccc(Cl)cc1)N2 (centres undefined)	-4	·	3	0	-10
Cc1cccc(C2CC(=O)Nc3cc4c(cc32)OCO4)c1 (centres undefined)	15	·	-1	-3	5
SMILES	D1 ag	DRD3 antagonist	D1 antag	D1 PAM	D3 ag
COc1cccc(C(=O)Nc2ccccc2C(=O)OCc2cc(=O)n3nc(C4CC4)sc3n2)c1	0	·	-1	0	0
COC(=O)C(/C=N/OCc1ccc([N+](=O)[O-])cc1)NC(=O)c1cccc(Cl)c1 (centres undefined)	41*	-9	-5	-10	-11
CCc1ccc(C(=O)CN2C(=O)NC3(CCc4ccccc43)C2=O)cc1 (centres undefined)	1	?	-20	-4	-6
Cc1ccc(C(=O)Nc2cccc(C(=O)OCc3cc(=O)n4c5c(sc4n3)CCCC5)c2)cc1	2	·	-1	0	3
COc1ccc(CCNC(=O)c2ccc3c(c2)c(C)c(C)n3Cc2ccc(F)cc2)c(OC)c1OC	3	·	-55*	-7	-2
O=C(OCCOc1ccccc1)c1cc(S(=O)(=O)N2CCOCC2)c(Cl)cc1Cl	·	?	·	·	-2
O=C(CCN1C(=O)C2C3C=CC(C4CC34)C2C1=O)Oc1cccc2cccnc12 (centres undefined)	1	-68*	6	-3	-52
CCOC(=O)Cc1csc(NC(=S)NC(=O)c2ccccc2Br)n1	61*	-19	-27	-4	-2
O=C(NCCC1=CCCCC1)C1CCN(C(=O)c2ccc(Cl)cc2)CC1	0	-131*	-13	1	7
O=C(CNC(=O)c1ccc2ccccc2c1)OC(C(=O)Nc1cc(C(F)(F)F)ccc1Cl)c1ccccc1 (centres undefined)	5	·	24	4	·
Cc1cc(OCc2ccc(C(=O)n3cccn3)o2)ccc1Cl	7	-9	-3	-9	2
CC(=O)Nc1ccc(NC(=O)CN2CCN(c3cccc(C(F)(F)F)c3)CC2)cc1	7	-80*	-2	9	-17
O=C1C=C(O)c2cccc(O)c2C1=O	2	-28	11	-3	-19
CCN(Cc1ccccc1)Cc1ccc(OCc2ccccc2)cc1	6	-84*	12	0	-6
COC(=O)/C(C#N)=C/c1c(Oc2cccc(C)c2C)nc2ccccn2c1=O	1	0	-5	1	1
c1ccc(N2CCN(c3nnc(Cc4cccnc4)c4ccccc34)CC2)nc1	0	7	-6	-3	42*
Cc1ccc(-c2nc(SCC(=O)Nc3cc(C)on3)c3c(=O)n(C)c(=O)n(C)c3n2)cc1	1	-17	8	1	-17
O=C(NCc1ccccc1)C(c1ccccc1)N(C(=O)c1csnn1)C1CCCC1 (centres undefined)	15	-18	-24	-4	-10
CSc1nnc(NC(=O)c2nc(S(=O)(=O)Cc3ccccc3)ncc2Cl)s1	0	?	2	2	0
O=C(OCc1nnc(-c2ccc(Cl)cc2)o1)C12CC3CC(CC(O)(C3)C1)C2	8	5	-75*	-8	2
O=C(CSc1nc2c(oc3ccccc32)c(=O)[nH]1)Nc1cccc(Cl)c1	5	·	-12	-4	3
CCC1CCCCN1CCCNC(=O)c1ccc(CS(=O)(=O)c2ccccc2OC)o1 (centres undefined)	0	6	11	-16	5
CC1CCN(C(=O)CSc2c3c(nc4ccc(Cl)cc24)CCCC3)CC1	-1	·	9	0	69*
O=C(c1cc(-c2ccccn2)nc2c(Cl)cccc12)N1CCN(S(=O)(=O)c2ccccc2)CC1	5	11	-15	2	2
COc1ccc(-n2ncc(Cl)c(Cl)c2=O)cc1	1	-74*	-9	-8	-7

Assay outcomes from PubChem.
